Several values for one entry are separate records, joined by “and”; a condition that tells them apart may be missing. Equal values may be shown once. Results filed as inconclusive are left out. Activity calls are given as the source filed them. The calls were made as follows, unless noted: active = hit-call score of the fitted dose curve at least 0.9, where 1 is the maximum; inactive = score below 0.9.
Columns and labels:
[1] = APR_HepG2_CellCycleArrest_1hr: Apredica 1-hour HepG2 Assay for Cell Cycle Arrest (AID 2282666); conditions: high-content imaging, actives raise or lower the signal
Outline: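 Cell cycle arrest scored from nuclear DNA content (Hoechst 33342) using high-content imaging of fixed HepG2 cells after 1 h treatment across 0.39–200 uM, in duplicate. Gain or loss fitted relative to 0.5% DMSO.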

[2] = ACEA_ER_80hr: ACEA Biosciences xCELLigence Real-Time Cell Analysis on Estrogen Receptor Agonism for Proliferation (AID 2282667; active = hit-call score of the fitted dose curve at least 0.9, where 1 is the maximum); conditions: T47D proliferation, impedance (xCELLigence), 80 h
Outline: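 T-47D cells monitored by electrical impedance (xCELLigence) with compound present throughout; 80 h timepoint, positive-direction fitting versus DMSO. Eight-point 1:4 dilutions from 100 uM final, duplicate plates.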

[3] = APR_HepG2_CellLoss_1hr: Apredica 1-hour HepG2 Assay for Cell Loss (AID 2282668); conditions: high-content imaging;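 also: curves fitted both ways against DMSO so gain or loss of cells counts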
Outline: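 Cell number comes from high-content imaging of Hoechst-labelled nuclei in fixed HepG2 cells. Cells were exposed for 1 h to ten concentrations from 0.39 to 200 uM in 0.5% DMSO. Gain or loss was fitted against DMSO controls.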

[4] = APR_HepG2_NuclearSize_1hr: Apredica 1-hour HepG2 Assay for Nuclear Size (AID 2282670); conditions: high-content imaging, actives raise or lower the signal
Outline: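 Nuclear size measured by high-content imaging of Hoechst 33342 nuclear stain after formaldehyde fixation; human HepG2 line exposed 1 hr to compounds at 0.39–200 uM in 0.5% DMSO, with bidirectional curve fitting relative to DMSO.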

[5] = APR_HepG2_p53Act_1hr: Apredica 1-hour HepG2 Assay for p53 Activation (AID 2282671); conditions: high-content imaging, actives raise or lower the signal
Outline: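 After 1 h exposure (0.39–200 uM, 0.5% DMSO final, duplicates), fixed HepG2 cells were labelled with anti-p53 antibody plus Hoechst nuclear stain. Fluorescence quantified by automated 20x imaging; changes fitted in both directions against DMSO.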

[6] = APR_HepG2_P-H2AX_1hr: Apredica 1-hour HepG2 Assay for H2AX Phosphorylation (AID 2282673); conditions: high-content imaging, actives raise or lower the signal
Outline: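 Phospho-H2A.x immunofluorescence (1:200, FITC secondary) plus Hoechst nuclear stain, quantified by high-content imaging in HepG2 after 1 hr compound exposure. Ten concentrations, 0.39 to 200 uM, in duplicate with 0.5% DMSO; fit both directions against DMSO.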

[7] = APR_HepG2_MitoMembPot_1hr: Apredica 1-hour HepG2 Assay for Mitochondrial Membrane Potential (AID 2282675); conditions: imaging, actives raise or lower the signal
Outline: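 Mitochondrial membrane potential read as MitoTracker Red CMXRos intensity by automated imaging of fixed HepG2 cells. Dye at 250 nM for 30 min pre-fixation; compounds 0.39 to 200 uM for 1 hour, duplicate wells, 0.5% DMSO.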

[8] = APR_HepG2_MitoMass_1hr: Apredica 1-hour HepG2 Assay for Mitochondrial Mass (AID 2282674); conditions: high-content imaging, actives raise or lower the signal
Outline: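 Mitochondrial mass is taken from MitoTracker Red CMXRos (250 nM, 30 min, pre-fixation) fluorescence imaged at 20x in HepG2 cells. Exposure lasted 1 hr across ten concentrations, 0.39 to 200 uM, 0.5% DMSO; DMSO baseline, bidirectional fitting.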

Measured: AC50

CCNc1nc(Cl)nc(NCC)n1
not listed: [8]
inactive: all other assays above

O=C(O)COc1nc(Cl)c(Cl)cc1Cl
not listed: [8]
inactive: all other assays above

CC(Oc1ccc(Cl)cc1Cl)C(=O)O (stereo not given)
not listed: [8]
inactive: all other assays above

CCON=C(CC)C1=C(O)CC(c2c(C)cc(C)cc2C)CC1=O (stereo not given)
not listed: [8]
inactive: all other assays above

C=CCC1=C(C)[C@@H](OC(=O)[C@@H]2[C@@H](C=C(C)C)C2(C)C)CC1=O
active: [7] 109 µM
not listed: [8]
inactive: all other assays above

N#Cc1cc(Br)c(O)c(Br)c1
not listed: [8]
inactive: all other assays above

COc1ccc(C(c2ccc(OC)cc2)C(Cl)(Cl)Cl)cc1
active: [2] 10.4 µM and 1.41 µM and 728 nM | [7] 100 µM
not listed: [8]
inactive: all other assays above

CCOP(=S)(OCC)SCn1c(=O)oc2cc(Cl)ccc21
not listed: [8]
inactive: all other assays above

N#Cc1nn(-c2c(Cl)cc(C(F)(F)F)cc2Cl)c(N)c1S(=O)C(F)(F)F (stereo not given)
active: [7] 54.4 µM
inactive: all other assays above

COC(=O)N(OC)c1ccccc1COc1ccn(-c2ccc(Cl)cc2)n1
active: [7] 0.0634 µM
not listed: [8]
inactive: all other assays above

CCOC(=O)CC(SP(=S)(OC)OC)C(=O)OCC (stereo not given)
not listed: [8]
inactive: all other assays above

Cc1cc(Cl)ccc1OCC(=O)O
not listed: [8]
inactive: all other assays above

CCCCOC(=O)c1ccccc1C(=O)OCCCC
not listed: [8]
inactive: all other assays above

CCCN(CCC)c1c([N+](=O)[O-])cc(S(N)(=O)=O)cc1[N+](=O)[O-]
active: [1] 108 µM | [3] 66.6 µM | [4] 61.6 µM | [6] 88.7 µM
inactive: [2] | [7]

O=C(O)c1nc(Cl)ccc1Cl
not listed: [8]
inactive: all other assays above

Source: PubChem BioAssay (EPA / NIEHS)
